Drawing on the supplement of paper PMC8047044, this text covers neurite formation score for 37 compounds.

Where a name gives a salt, the structure may show the parent alone.

The experiment has as its system Neuro-2a. Kind of experiment: neurite formation score, plate-normalized to DMSO control mean 5.04 (score (0-8 scale)); higher = more or longer neurites. The settings on record: 0.1 µM. On the procedure: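 Neuro-2a mouse neuroblastoma cells in PLL-coated 96-well plates were pre-treated for 1 h in DMEM(+) with each kinase inhibitor at 0.1 µM, then switched to serum-free DMEM(-) with inhibitor to induce neurite outgrowth and fixed about 2-3 h later. Three blinded observers scored neurite formation from 0 (no neurites) to 8 (long neurites on almost all cells).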
In turn, `C[C@@H](Oc1cc(-n2cnc3ccc(CN4CCN(C)CC4)cc32)sc1C(N)=O)c1ccccc1C(F)(F)F` yielded a neurite formation score of 3.58.
The figure for `CCc1cncnc1N1CCN(Cc2nc3ccc(C(F)(F)F)cc3[nH]2)CC1` is 4.42; for `Cc1ccc([N+](=O)[O-])cc1S(=O)(=O)N(C)/N=C/c1cnc2ccc(Br)cn12` it is 3.08; for `CCN(CC)CCCC(C)Nc1nc(C)cc(Nc2ccc3nc(C)cc(N)c3c2)n1` (configuration not stated) it is 5.38.
In turn, `CNC(=O)c1ccc(-c2cnc3ncc(Cc4ccc5ncccc5c4)n3n2)cc1F` returned a neurite formation score of 4.09.
As for `CCS(=O)(=O)c1cccc(-c2cc(C(=O)NC3CCN(C)CC3)c(C)c3[nH]c4ncc(C)cc4c23)c1`, the figure is 4.58; as for `Cc1cnc(Nc2ccc(F)cc2Cl)nc1-c1c[nH]c(C(=O)N[C@H](CO)c2cccc(Cl)c2)c1`, 4.58.
The figure for `Cc1cn(-c2cc(NC(=O)c3ccc(C)c(Nc4nccc(-c5cccnc5)n4)c3)cc(C(F)(F)F)c2)cn1` [Nilotinib monohydrochloride monohydrate] is 3.09; for `CCN(CC)CCNC(=O)c1c(C)[nH]c(/C=C2\C(=O)Nc3ccc(F)cc32)c1C` [Sunitinib] it is 5.58.
As for `C[C@H](NC(=O)/C(C#N)=C/c1cccc(Br)n1)c1ccccc1`, the figure is 4.58; as for `CCCCCCCCCCCCCC(=O)OC[C@H](CO)OC(=O)CCCCCCCCCCCCC` [1,2-Dimyristoyl-sn-glycerol], 5.08; as for `N#Cc1c(Oc2ccc(F)c(NC(=O)Cc3cccc(C(F)(F)F)c3)c2)ccc2nc(NC(=O)C3CC3)sc12`, 4.54.
Compound `COc1ccc(CNC(=O)Nc2ncc([N+](=O)[O-])s2)cc1` gave a neurite formation score of 4.71.
In turn, `Cc1ccccc1CN1C2=NCCN2C(=O)C2=C1CCN(Cc1ccccc1)C2` came in with a neurite formation score of 4.25.
The figure for `O=C(NCCO)c1cccc(-c2cc(Nc3ccc(OC(F)(F)F)cc3)ncn2)c1` is 4.92.
Turning to `COc1ccc(-c2cc3c(C)nc(N)nc3n([C@H]3CC[C@H](OCCO)CC3)c2=O)cn1`, the neurite formation score came to 4.92.
With `O=S(=O)(c1cccc2c(O)nccc12)N1CCCNCC1` [Hydroxyfasudil hydrochloride], the neurite formation score is 2.09.
The figure for `COc1cc(Nc2ncc(F)c(Nc3ccc4c(n3)NC(=O)C(C)(C)O4)n2)cc(OC)c1OC` [R406 (free base)] is 5.21.
As for `CC(C)(C)c1nc2c3cc[nH]c(=O)c3c3cc(F)ccc3c2[nH]1` [Pyridone 6], the figure is 5.25; as for `Cc1ccc(C(=O)Nc2ccc(CN3CCN(C)CC3)c(C(F)(F)F)c2)cc1C#Cc1cnc2cccnn12`, 3.88; as for `O=C1NC(=O)C(=Cc2ccc(-c3ccc(F)cc3)o2)S1` (stereo in doubt), 3.08.
The figure for `CCS(=O)(=O)Nc1ccc2[nH]c(O)c(C(=Nc3ccc(CN4CCCCC4)cc3)c3ccccc3)c2c1` [Hesperadin] is 3.92; for `COc1cc2ncc(-c3ccccc3)nc2cc1OC` [Tyrphostin AG 1296] it is 5.04.
In the case of `Oc1ccc(-c2nc(-c3ccc(F)cc3)c(-c3ccncc3)[nH]2)cc1`, the neurite formation score stood at 4.71.
For `CCN1C(=CC(C)=O)Sc2ccc(OC)cc21`, the neurite formation score was 4.92.
As for `COc1cc2ncnc(Nc3cccc(Cl)c3)c2cc1OC`, the figure is 5.54; as for `CNC(=O)c1ccccc1Nc1cc(Nc2ccc(N3CCOCC3)cc2OC)ncc1C(F)(F)F`, 5.58; as for `COc1cc(Nc2ncc3c(n2)-c2ccc(Cl)cc2C(c2c(F)cccc2OC)=NC3)ccc1C(=O)O` [MLN8237 (Alisertib)], 4.58.
As for `O=C(O)c1ccc(Nc2ncc3c(n2)-c2ccc(Cl)cc2C(c2c(F)cccc2F)=NC3)cc1`, the figure is 2.76; as for `C[C@@H]1CN(CC(=O)Nc2ccc3c(c2)Cc2cccc(-c4cc(=O)cc(N5CCOCC5)o4)c2S3)C[C@H](C)O1`, 5.21; as for `CNC(=O)c1cc(COc2nnc(Nc3ccc(Cl)cc3)c3ccoc23)ccn1` [Telatinib (BAY 57-9352)], 4.92.
As for `Cc1[nH]c(/C=C2\C(=O)Nc3ccc(S(=O)(=O)N(C)c4cccc(Cl)c4)cc32)c(C)c1C(=O)N1CCN(C)CC1`, the figure is 5.04.
Compound `O=C(NC[C@H](O)CO)c1ccncc1Nc1ccc(I)cc1F` had a neurite formation score of 5.54.
The compound `C=CC(=O)Nc1cccc(Nc2nc(Nc3ccc(N4CCN(C(C)=O)CC4)cc3OC)ncc2C(F)(F)F)c1` had a neurite formation score of 3.71.
The figure for `CNC(=O)c1nn(C)c2c1C(C)(C)Cc1cnc(Nc3ccc(N4CCN(C)CC4)cc3)nc1-2` is 4.58.
As for `CO[C@H]1C[C@@H]2CC[C@@H](C)[C@@](O)(O2)C(=O)C(=O)N2CCCC[C@H]2C(=O)O[C@H]([C@H](C)C[C@@H]2CC[C@@H](OC(=O)C(C)(CO)CO)[C@H](OC)C2)CC(=O)[C@H](C)/C=C(\C)[C@@H](O)[C@@H](OC)C(=O)[C@H](C)C[C@H](C)/C=C/C=C/C=C/1C` [Temsirolimus], the figure is 4.21; as for `CC1=CC(=O)C(C(C)C)=C/C1=N/OC(=O)c1ccccc1C` [Poloxin], 5.25.
